What was measured:
Test in all cases: protein binding microarray; high values mean tight binding
Settings in all cases: dsDNA, one strand shown
[1] = biological target: RELARELA (p65 homodimer) (Homo sapiens, UniProt Q04206 1-307)
[2] = biological target: p50p50 homodimer (Homo sapiens, UniProt P19838 7-356)
[3] = biological target: T1, p52p52 homodimer (Homo sapiens, UniProt Q00653 4-332)
T1 sequence: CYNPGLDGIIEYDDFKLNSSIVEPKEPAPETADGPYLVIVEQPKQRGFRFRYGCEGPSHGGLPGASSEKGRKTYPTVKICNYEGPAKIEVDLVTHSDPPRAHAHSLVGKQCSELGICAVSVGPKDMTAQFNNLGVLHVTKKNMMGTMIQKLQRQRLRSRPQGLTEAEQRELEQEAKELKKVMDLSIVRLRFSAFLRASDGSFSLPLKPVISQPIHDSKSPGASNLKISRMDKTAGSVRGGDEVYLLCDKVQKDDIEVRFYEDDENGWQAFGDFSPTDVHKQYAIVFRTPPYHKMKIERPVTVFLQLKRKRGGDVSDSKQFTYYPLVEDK

[4] = biological target: RELA (p65) subunit of heterodimer;p50 subunit (Homo sapiens;Homo sapiens, UniProt Q04206;P19838 1-307;7-356)
Chain of RELA (p65) subunit of heterodimer;p50 subunit (Q04206 1-307, chain 1 of 2): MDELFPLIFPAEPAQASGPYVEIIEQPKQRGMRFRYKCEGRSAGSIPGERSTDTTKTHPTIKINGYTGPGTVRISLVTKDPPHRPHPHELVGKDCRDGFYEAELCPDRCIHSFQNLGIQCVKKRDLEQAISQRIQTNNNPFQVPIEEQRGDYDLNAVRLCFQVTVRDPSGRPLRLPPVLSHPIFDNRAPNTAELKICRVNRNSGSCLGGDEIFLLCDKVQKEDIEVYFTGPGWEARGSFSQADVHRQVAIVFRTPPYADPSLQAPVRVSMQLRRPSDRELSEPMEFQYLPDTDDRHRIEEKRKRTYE
Chain of RELA (p65) subunit of heterodimer;p50 subunit (P19838 7-356, chain 2 of 2): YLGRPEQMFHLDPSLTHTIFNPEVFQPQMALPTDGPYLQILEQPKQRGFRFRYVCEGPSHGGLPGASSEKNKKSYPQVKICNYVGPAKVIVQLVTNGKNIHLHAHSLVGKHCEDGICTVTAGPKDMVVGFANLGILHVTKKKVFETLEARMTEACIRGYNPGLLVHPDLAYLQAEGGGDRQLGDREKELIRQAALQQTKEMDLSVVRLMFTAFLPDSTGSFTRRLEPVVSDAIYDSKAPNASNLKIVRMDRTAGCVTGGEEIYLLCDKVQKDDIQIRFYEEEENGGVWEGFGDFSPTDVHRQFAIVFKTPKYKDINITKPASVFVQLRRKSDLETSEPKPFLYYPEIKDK

[5] = biological target: RELA (p65) subunit of heterodimer;p52 subunit (Homo sapiens;Homo sapiens, UniProt Q04206;Q00653 1-307;4-332)
[6] = biological target: RELB subunit;p50 subunit (Homo sapiens;Homo sapiens, UniProt Q01201;P19838 120-401;7-356)
[7] = biological target: T2, RELB subunit;p52 subunit (Homo sapiens;Homo sapiens, UniProt Q01201;Q00653 120-401;4-332)
T2 sequence 1: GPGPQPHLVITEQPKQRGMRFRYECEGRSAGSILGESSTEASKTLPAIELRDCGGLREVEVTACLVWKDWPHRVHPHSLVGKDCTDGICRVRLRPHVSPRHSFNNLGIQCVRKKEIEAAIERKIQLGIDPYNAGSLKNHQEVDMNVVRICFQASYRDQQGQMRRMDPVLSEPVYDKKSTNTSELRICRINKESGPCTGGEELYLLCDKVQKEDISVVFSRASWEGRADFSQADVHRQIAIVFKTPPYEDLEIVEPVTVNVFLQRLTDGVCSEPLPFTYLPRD
T2 sequence 2: T1 sequence

[8] = biological target: C-Rel subunit;p50 subunit (Homo sapiens;Homo sapiens, UniProt Q04864;P19838 1-285;7-356)
[9] = biological target: T3, C-Rel subunit;p52 subunit (Homo sapiens;Homo sapiens, UniProt Q04864;Q00653 1-285;4-332)
T3 sequence 1: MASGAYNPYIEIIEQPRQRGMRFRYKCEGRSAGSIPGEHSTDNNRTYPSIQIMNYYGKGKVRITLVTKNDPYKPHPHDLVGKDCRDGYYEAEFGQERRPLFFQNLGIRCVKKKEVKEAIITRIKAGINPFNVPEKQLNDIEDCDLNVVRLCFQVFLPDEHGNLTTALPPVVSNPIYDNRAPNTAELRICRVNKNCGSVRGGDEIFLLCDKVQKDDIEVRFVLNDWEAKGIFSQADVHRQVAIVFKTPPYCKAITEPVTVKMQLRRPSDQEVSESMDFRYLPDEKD
T3 sequence 2: T1 sequence

Chain of p50p50 homodimer (P19838 7-356): as the sequence (P19838 7-356, chain 2 of 2) above
Chain of RELARELA (p65 homodimer) (Q04206 1-307): as the sequence (Q04206 1-307, chain 1 of 2) above

Sequence	binding signal [1] [z-score]	binding signal [2] [z-score]	binding signal [3] [z-score]	binding signal [4] [z-score]	binding signal [5] [z-score]	binding signal [6] [z-score]	binding signal [7] [z-score]	binding signal [8] [z-score]	binding signal [9] [z-score]
GAAATCCTCCT	-0.0844	-0.961	-0.613	-0.658	-0.961	-0.979	-0.866	-0.982	-0.715
AGATGTTCCCT	0.238	0.414	0.229	0.235	-0.0295	0.0779	-0.091	0.0801	-0.204
CAAGAAACCCT	-0.512	-0.321	-0.245	-0.525	-0.264	-0.492	-0.353	-0.467	-0.305
CAGTGTTTCCT	0.51	-0.616	-0.52	-0.47	-0.473	-0.831	-0.677	-0.349	-0.285
GAGGAGCCCCC	-0.939	1.04	0.368	0.44	0.25	0.656	0.61	0.625	0.222
CGAAAGTTCCT	0.451	-0.747	-0.53	-0.689	-0.651	-0.963	-0.709	-0.537	-0.406
GGGTTCGTCCC	0.22	0.238	1.59	0.186	1.09	0.251	0.438	0.489	0.747
CGGTTGCTCCT	-0.357	-1.5	-0.686	-0.927	-0.989	-1.09	-0.904	-1.44	-1
AAGGTAGCCCC	-0.468	0.424	0.109	-0.162	0	0.152	0.184	0.249	0.217
GAAGGCATCCT	-0.848	-1.34	-0.851	-1.13	-1.21	-1.29	-1.12	-1.72	-1.14
GAGTAGTCCCT	0.344	1.35	1.21	0.997	0.922	1.12	1.06	0.633	0.66
AAGTGCTCCCT	-0.204	-0.136	-0.291	-0.382	-0.51	-0.322	-0.434	-0.836	-0.646
CGATTAGTCCT	-0.163	-1.16	-0.532	-0.961	-0.861	-1.12	-0.766	-1.1	-0.684
GAGAGCCCCCC	-1.07	1.13	0.398	0.853	0.722	0.759	0.733	0.773	0.389
AAGTTGATCCC	-0.64	-0.815	-0.6	-0.903	-0.719	-0.688	-0.621	-1.07	-0.615
CAAGTATTCCT	-0.0829	-1.19	-0.607	-0.839	-0.737	-0.975	-0.645	-0.507	-0.822
CAGGGTCCCCC	-0.42	0.876	0.451	1.23	0.881	1.22	1.39	0.998	0.408
CAAGACGCCCT	-0.812	-2.01	-0.745	-0.983	-0.966	-1.04	-0.904	-1.34	-0.839
GAATTCACCCC	0.545	0.437	0.192	0.892	0.806	0.49	0.753	0.643	0.698
GGGGTTGTCCC	2.19	0.663	2.99	1.73	2.67	2.02	1.88	1.31	2.32
GGAGAACCCCC	0.892	1.01	1.75	1.88	1.77	1.42	1.59	1.21	1.74
CAATGACTCCT	-0.344	-1.02	-0.692	-1.08	-1.05	-1.12	-0.995	-1.33	-1.13
CGGAATCCCCT	2.17	1.6	2.39	2.3	2.13	2.43	2.22	1.83	2.31
AAGGTCCTCCT	-0.719	-0.992	-0.49	-0.86	-0.773	-0.932	-0.687	-1.16	-0.643
GAAGATTTCCT	0.421	-0.715	-0.513	-0.241	-0.568	-0.764	-0.77	-0.169	-0.383
AAATTACTCCC	0.447	0.204	-0.0753	0.132	-0.25	0.146	-0.105	0.213	-0.11
AGATACATCCC	-0.0343	-0.79	-0.47	-0.557	-0.673	-0.73	-0.746	-0.981	-0.677
GGGTAGGCCCC	-0.379	0.314	1.45	0.396	1.04	0.459	0.305	0.392	0.593
AAATTGGCCCC	-0.344	0.122	-0.144	0.118	-0.121	0.375	0.258	0.04	-0.0339
GAAGATACCCT	-0.565	0.622	0.0699	0.217	0.0853	0.142	0.032	-0.0626	2.91e-05

From publication PMC3218832
